The text below walks through data of PubChem BioAssay (EPA / NIEHS).

Records with an inconclusive call do not appear. Active and inactive are the calls of the source. The calls were made as follows, unless noted: active = hit-call score of the fitted dose curve at least 0.9, where 1 is the maximum; inactive = score below 0.9.

The nature of test [1]: ATG_NFI_CIS: Attagene CIS-FACTORIAL HepG2 Assay for human Nuclear Factor I (NFI) (AID 2282989). Conditions: HepG2 cis-regulatory reporter, NFI response element transcription; actives raise or lower the signal. A digest of the protocol:
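Reporter transcription driven by endogenous transcription factors in HepG2 cells; 24 h treatment. Quantitation by labelled RT-PCR fragments on capillary electrophoresis, gain- or loss-of-signal relative to DMSO.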

Test [2] has as its target Myc proto-oncogene protein (Homo sapiens) (UniProt P01106). The test is described as follows: ATG_Myc_CIS: Attagene CIS-FACTORIAL HepG2 Assay for human Myelocytomatosis (Myc) Proto-Oncogene Transcription Factor (AID 2282990). Conditions: HepG2, Attagene cis-reporter transcription factor activity; actives raise or lower the signal. A digest of the protocol:
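Fluorescence intensity of reporter-specific cDNA fragments, separated by capillary electrophoresis, gives the signal. Transfected HepG2 cells carrying cis-promoter reporter constructs are incubated with compound for 24 h; DMSO serves as baseline.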

The nature of test [3]: ATG_NRF2_ARE_CIS: Attagene CIS-FACTORIAL HepG2 Assay for human Nuclear Factor Erythroid 2 Related Factor 2 (NFR2) response to Antioxidant Response Elements (ARE) (AID 2282992).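 As to AC50: reporter mRNA level measured by RT-PCR and capillary electrophoresis fluorescence.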 Particulars: HepG2 Attagene ARE/NRF2 reporter, transcription factor activity; actives raise or lower the signal. A digest of the protocol:
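Endogenous transcription factor activity in human liver HepG2 cells is tracked via a cis-element-driven reporter within a multiplexed set. mRNA induction is read by RT-PCR and capillary electrophoresis after 24 h, with DMSO as baseline.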

A short description of test [4]: ATG_Oct_MLP_CIS: Attagene CIS-FACTORIAL HepG2 Assay for human Octamer-Binding Transcription Factor (Oct) (AID 2282993). Particulars: HepG2 Attagene cis-factorial Oct reporter, mRNA; actives raise or lower the signal. A digest of the protocol: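 Transfected HepG2 cells, 24 h treatment. Reporter mRNA quantified by RT-PCR–capillary electrophoresis; bidirectional fitting against DMSO.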

Test [5] concerns the target Cellular tumor antigen p53 (Homo sapiens) (UniProt P04637). The test is described as follows: ATG_p53_CIS: Attagene CIS-FACTORIAL HepG2 Assay for human p53 Transcription Factor (AID 2282994). Particulars: HepG2 p53 cis-element reporter, Attagene mRNA; actives raise or lower the signal. A digest of the protocol: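 Steps: transfect HepG2 with multiplexed cis reporter constructs; dose chemicals 24 h; extract RNA, reverse-transcribe, PCR-amplify reporter sequences; FAM-label, HpaI-digest, resolve fragments by CE. Activity fitted both directions relative to DMSO.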

Test [6] has as its target Retinoic acid receptor alpha (Homo sapiens) (UniProt P10276). Briefly: ATG_RARa_TRANS: Attagene TRANS-FACTORIAL HepG2 Assay for human Retinoic Acid Receptor alpha (RARa) (AID 2283005; active = hit-call score of the fitted dose curve at least 0.9, where 1 is the maximum). A digest of the protocol: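 HepG2 transiently transfected with multiplex GAL4-UAS reporter units including a human RARa–GAL4 chimera; 24 h compound exposure. Reporter mRNA quantified by RT-PCR, 6-FAM labeling and capillary electrophoresis; gain of signal versus DMSO.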

For test [7], the target named is human Peroxisome Proliferator-activated Receptor alpha (PPARa), PPARA (gene 5465) (UniProt Q07869). The test is described as follows: ATG_PPARa_TRANS: Attagene TRANS-FACTORIAL HepG2 Assay for human Peroxisome Proliferator-activated Receptor alpha (PPARa) (AID 2283001; active = hit-call score of the fitted dose curve at least 0.9, where 1 is the maximum;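 as to AC50: potency for gain of reporter signal over DMSO so agonist or activator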). A digest of the protocol:
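HepG2, transient MRTU transfection, 24 h treatment. RT-PCR → FAM labelling → capillary electrophoresis. Fit vs DMSO, positive direction.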

In test [8] the target is human Retinoic Acid Receptor beta (RARb), RARB (gene 5915) (UniProt P10826). The test is described as follows: ATG_RARb_TRANS: Attagene TRANS-FACTORIAL HepG2 Assay for human Retinoic Acid Receptor beta (AID 2283004; active = hit-call score of the fitted dose curve at least 0.9, where 1 is the maximum). A digest of the protocol:
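HepG2 cells transiently transfected with multiplexed GAL4-UAS reporter units expressing chimeric NR–Gal4 fusions; 24 h compound exposure. Reporter mRNA quantified by RT-PCR, 6-FAM labelling, HpaI digestion and capillary electrophoresis; gain-of-signal fitted against DMSO baseline.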

In test [9] the target is Nuclear receptor subfamily 1 group I member 2 (Homo sapiens) (UniProt O75469). Briefly: ATG_PXR_TRANS: Attagene TRANS-FACTORIAL HepG2 Assay for human Pregnane X Receptor (PXR) (AID 2283008; active = hit-call score of the fitted dose curve at least 0.9, where 1 is the maximum). A digest of the protocol:
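HepG2 transfected (FuGene 6) with GAL4-UAS reporter units + PXR-Gal4 chimera; dosed 24 h. Total RNA → oligo(dT) RT → PCR → 6-FAM primer extension → HpaI cut → CE. Gain-of-signal vs DMSO.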

Test [10] has as its target human RAR-related Orphan Receptor beta (RORb), RORB (gene 6096) (UniProt Q92753). Briefly: ATG_RORb_TRANS: Attagene TRANS-FACTORIAL HepG2 Assay for human RAR-related Orphan Receptor beta (RORb) (AID 2283010; active = hit-call score of the fitted dose curve at least 0.9, where 1 is the maximum). A digest of the protocol:
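Transfect HepG2 with multiple GAL4-UAS reporter transcription units; dose chemicals for 24 h; isolate RNA, reverse-transcribe and PCR-amplify reporter sequences; label, digest and resolve fragments by capillary electrophoresis; fit increases relative to DMSO.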

Test [11] has as its target human Peroxisome Proliferator-activated Receptor delta (PPARd), PPARD (gene 5467) (UniProt Q03181). Briefly: ATG_PPARd_TRANS: Attagene TRANS-FACTORIAL HepG2 Assay for human Peroxisome Proliferator-activated Receptor delta (PPARd) (AID 2283002; active = hit-call score of the fitted dose curve at least 0.9, where 1 is the maximum). A digest of the protocol: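 Fluorescence from capillary electrophoresis of labelled RT-PCR reporter fragments gives the signal; DMSO sets baseline. Cells: HepG2 transiently carrying GAL4-UAS reporter units plus chimeric nuclear receptor-Gal4 proteins, exposed to chemicals for 24 h.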

The target in test [12] is Peroxisome proliferator-activated receptor gamma (Homo sapiens) (UniProt P37231). The test is described as follows: ATG_PPARg_TRANS: Attagene TRANS-FACTORIAL HepG2 Assay for human Peroxisome Proliferator-activated Receptor-gamma (PPARg) (AID 2283007; active = hit-call score of the fitted dose curve at least 0.9, where 1 is the maximum). A digest of the protocol: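 Endpoint reflects upward reporter mRNA change versus DMSO controls. Setup: transiently transfected HepG2, GAL4-UAS reporters driven by chimeric NR-Gal4, 24 h incubation, RT-PCR with capillary electrophoresis read-out.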
Sequence of Peroxisome proliferator-activated receptor gamma (Homo sapiens) (P37231 whole entry, looked up, the tested form may be a part): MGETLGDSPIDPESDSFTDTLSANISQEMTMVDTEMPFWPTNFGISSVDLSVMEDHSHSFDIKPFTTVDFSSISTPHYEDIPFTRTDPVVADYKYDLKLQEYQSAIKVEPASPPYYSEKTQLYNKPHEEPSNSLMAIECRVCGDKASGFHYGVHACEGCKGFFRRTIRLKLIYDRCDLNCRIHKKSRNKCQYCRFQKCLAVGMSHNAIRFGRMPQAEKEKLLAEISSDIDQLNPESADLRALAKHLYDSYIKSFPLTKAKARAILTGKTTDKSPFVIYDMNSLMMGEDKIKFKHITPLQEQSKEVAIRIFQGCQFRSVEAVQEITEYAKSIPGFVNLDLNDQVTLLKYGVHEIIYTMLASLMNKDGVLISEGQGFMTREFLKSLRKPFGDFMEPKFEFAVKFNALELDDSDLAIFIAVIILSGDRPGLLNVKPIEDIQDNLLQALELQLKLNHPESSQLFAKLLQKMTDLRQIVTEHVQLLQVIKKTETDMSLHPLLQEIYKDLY

The target in test [13] is human Retinoic Acid Receptor gamma (RARg), RARG (gene 5916) (UniProt P13631). Briefly: ATG_RARg_TRANS: Attagene TRANS-FACTORIAL HepG2 Assay for human Retinoic Acid Receptor gamma (RARg) (AID 2283009; active = hit-call score of the fitted dose curve at least 0.9, where 1 is the maximum). A digest of the protocol: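 TRANS format measured activity of exogenous NR-GAL4 fusion (RARg) in transfected HepG2 liver cells after 24 h dosing. Induced reporter RNA was detected by RT-PCR/capillary electrophoresis fluorescence, analysed in the positive direction against DMSO.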
Sequence of human Retinoic Acid Receptor gamma (RARg), RARG (gene 5916) (P13631 whole entry, looked up, the tested form may be a part): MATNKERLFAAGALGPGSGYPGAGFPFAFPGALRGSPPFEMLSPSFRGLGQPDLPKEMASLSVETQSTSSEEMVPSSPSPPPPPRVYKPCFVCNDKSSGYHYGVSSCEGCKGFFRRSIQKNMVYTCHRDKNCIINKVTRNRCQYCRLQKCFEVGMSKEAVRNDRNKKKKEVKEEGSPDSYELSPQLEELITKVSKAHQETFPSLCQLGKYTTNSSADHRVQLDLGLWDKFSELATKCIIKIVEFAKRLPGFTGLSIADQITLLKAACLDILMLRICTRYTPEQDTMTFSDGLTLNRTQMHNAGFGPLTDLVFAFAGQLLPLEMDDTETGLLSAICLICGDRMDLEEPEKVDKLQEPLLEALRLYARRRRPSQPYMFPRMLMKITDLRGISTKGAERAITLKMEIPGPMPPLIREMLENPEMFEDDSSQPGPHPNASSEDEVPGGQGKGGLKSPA

Sequence of human Retinoic Acid Receptor beta (RARb), RARB (gene 5915) (P10826 whole entry, looked up, the tested form may be a part): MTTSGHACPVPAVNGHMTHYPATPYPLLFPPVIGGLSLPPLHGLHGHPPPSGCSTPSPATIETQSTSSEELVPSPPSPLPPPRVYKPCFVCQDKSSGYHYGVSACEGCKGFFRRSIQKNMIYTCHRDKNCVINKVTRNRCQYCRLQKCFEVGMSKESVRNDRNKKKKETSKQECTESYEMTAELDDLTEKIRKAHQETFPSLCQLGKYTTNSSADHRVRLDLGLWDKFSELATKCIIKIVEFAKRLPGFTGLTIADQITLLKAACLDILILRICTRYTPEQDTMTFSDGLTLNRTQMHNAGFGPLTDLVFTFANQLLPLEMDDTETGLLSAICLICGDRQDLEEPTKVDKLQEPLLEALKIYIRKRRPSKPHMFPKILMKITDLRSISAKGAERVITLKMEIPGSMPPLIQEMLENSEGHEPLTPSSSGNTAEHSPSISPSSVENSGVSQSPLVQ
Sequence of human RAR-related Orphan Receptor beta (RORb), RORB (gene 6096) (Q92753 whole entry, looked up, the tested form may be a part): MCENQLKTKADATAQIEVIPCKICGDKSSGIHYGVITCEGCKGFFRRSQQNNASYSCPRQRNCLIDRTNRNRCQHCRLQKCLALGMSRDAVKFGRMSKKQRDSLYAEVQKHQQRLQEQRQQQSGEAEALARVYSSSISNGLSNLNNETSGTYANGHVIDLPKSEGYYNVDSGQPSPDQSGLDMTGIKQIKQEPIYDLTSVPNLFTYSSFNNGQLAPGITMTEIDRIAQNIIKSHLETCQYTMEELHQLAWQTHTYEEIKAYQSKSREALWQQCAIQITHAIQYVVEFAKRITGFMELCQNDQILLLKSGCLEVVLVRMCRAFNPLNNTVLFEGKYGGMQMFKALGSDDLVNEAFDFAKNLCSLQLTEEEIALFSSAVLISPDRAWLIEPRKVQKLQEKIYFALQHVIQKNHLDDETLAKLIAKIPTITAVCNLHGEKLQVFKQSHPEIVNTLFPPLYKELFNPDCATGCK
Sequence of Myc proto-oncogene protein (Homo sapiens) (P01106 whole entry, looked up, the tested form may be a part): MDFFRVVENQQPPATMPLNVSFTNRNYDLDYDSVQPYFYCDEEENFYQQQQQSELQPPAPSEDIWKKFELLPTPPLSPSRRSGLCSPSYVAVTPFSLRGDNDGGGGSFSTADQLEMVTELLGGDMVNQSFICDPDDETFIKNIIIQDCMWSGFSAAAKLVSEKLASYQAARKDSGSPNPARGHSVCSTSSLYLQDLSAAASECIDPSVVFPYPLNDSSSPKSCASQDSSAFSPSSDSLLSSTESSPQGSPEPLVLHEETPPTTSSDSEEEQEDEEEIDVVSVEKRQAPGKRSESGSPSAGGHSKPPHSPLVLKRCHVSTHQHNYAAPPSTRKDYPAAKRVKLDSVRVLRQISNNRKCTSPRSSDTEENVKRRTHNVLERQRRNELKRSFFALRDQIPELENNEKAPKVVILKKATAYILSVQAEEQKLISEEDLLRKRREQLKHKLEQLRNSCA
Sequence of human Peroxisome Proliferator-activated Receptor delta (PPARd), PPARD (gene 5467) (Q03181 whole entry, looked up, the tested form may be a part): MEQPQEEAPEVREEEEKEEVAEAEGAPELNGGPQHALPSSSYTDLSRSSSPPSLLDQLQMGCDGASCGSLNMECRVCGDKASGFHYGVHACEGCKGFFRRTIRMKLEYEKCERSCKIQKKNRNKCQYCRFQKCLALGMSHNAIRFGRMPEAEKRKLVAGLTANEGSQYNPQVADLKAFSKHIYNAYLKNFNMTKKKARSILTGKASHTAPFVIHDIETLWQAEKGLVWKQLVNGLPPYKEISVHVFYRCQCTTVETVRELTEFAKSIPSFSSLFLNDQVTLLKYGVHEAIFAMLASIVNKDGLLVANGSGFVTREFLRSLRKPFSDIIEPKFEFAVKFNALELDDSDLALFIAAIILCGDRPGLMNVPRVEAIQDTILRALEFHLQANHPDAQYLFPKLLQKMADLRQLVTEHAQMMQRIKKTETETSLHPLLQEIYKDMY
Sequence of Retinoic acid receptor alpha (Homo sapiens) (P10276 whole entry, looked up, the tested form may be a part): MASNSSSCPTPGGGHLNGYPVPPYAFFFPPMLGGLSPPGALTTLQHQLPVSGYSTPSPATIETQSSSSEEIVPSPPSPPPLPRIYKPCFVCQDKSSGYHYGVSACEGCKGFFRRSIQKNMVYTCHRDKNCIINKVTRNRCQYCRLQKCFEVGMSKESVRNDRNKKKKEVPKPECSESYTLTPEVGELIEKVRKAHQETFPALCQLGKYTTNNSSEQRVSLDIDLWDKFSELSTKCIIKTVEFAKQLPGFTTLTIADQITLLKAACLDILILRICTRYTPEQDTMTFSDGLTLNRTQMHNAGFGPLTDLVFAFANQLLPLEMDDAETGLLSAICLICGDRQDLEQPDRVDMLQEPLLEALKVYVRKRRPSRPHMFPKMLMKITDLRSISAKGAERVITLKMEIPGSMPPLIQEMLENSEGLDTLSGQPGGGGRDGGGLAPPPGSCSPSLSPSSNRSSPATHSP
Sequence of Nuclear receptor subfamily 1 group I member 2 (Homo sapiens) (O75469 whole entry, looked up, the tested form may be a part): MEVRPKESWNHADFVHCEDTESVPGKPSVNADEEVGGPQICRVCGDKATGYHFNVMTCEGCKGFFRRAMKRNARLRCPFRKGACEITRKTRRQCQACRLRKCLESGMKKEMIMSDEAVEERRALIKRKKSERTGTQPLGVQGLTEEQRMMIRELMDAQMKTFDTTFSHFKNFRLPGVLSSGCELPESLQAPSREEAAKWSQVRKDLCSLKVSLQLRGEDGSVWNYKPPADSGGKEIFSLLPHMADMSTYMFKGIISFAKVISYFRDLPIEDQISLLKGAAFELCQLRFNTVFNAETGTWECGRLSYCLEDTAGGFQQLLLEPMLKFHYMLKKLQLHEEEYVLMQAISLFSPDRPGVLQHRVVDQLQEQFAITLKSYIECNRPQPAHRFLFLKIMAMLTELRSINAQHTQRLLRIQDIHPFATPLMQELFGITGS
Sequence of human Peroxisome Proliferator-activated Receptor alpha (PPARa), PPARA (gene 5465) (Q07869 whole entry, looked up): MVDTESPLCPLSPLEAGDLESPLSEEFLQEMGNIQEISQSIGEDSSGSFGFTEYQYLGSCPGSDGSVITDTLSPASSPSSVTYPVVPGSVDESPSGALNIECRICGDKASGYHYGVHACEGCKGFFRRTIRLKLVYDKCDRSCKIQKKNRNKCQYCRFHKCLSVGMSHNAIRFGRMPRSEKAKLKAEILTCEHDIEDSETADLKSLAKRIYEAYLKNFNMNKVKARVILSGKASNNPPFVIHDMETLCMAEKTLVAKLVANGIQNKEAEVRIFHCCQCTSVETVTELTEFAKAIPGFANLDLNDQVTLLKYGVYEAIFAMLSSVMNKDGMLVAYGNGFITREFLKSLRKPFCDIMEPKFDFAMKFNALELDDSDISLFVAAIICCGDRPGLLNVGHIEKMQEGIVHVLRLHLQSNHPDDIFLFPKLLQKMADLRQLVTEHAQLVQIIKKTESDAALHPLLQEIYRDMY
Sequence of Cellular tumor antigen p53 (Homo sapiens) (P04637 whole entry, looked up, the tested form may be a part): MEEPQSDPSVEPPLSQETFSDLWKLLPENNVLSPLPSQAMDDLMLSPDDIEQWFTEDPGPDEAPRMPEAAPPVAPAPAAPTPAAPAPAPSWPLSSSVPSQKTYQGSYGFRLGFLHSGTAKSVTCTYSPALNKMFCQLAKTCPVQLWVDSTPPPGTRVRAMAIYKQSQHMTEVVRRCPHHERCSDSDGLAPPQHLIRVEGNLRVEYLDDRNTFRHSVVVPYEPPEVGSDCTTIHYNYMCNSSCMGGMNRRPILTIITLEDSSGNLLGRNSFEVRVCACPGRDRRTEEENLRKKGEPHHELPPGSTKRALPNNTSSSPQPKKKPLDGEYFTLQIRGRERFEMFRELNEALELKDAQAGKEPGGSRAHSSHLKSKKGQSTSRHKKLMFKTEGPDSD

For `CCCC(=O)OCc1ccccc1`, the compound was classed as inactive in test [1], in test [2], in test [3], in test [4], in test [5] and in test [6].
Regarding `Cc1ccc(C(C)(C)C)cc1`, the result in test [1], in [2], in [3], in test [4], in [7] and in [8] was inactive. The outcome in test [9] and in test [10] was inactive.
Regarding `CCCCCC/C=C/C=O`, the result in test [1], in test [2], in test [4], in test [11], in test [9] and in [10] was inactive. For the same compound, the results for the AC50 in test [3], in test [7] and in test [12] were 47.7 µM (active), 66.3 µM (active) and 20.8 µM (active), respectively.
For the compound `NC(CO)(CO)CO`, the call in test [1], in test [2], in [3], in [4], in test [7] and in test [8] was inactive.
For the compound `Cc1c(C)c([N+](=O)[O-])c(C(C)(C)C)c([N+](=O)[O-])c1C`, the compound was called inactive in [1], in [2], in [3], in test [4], in test [5] and in [8]. The compound was classed as inactive in test [6], in test [12], in test [13] and in [10]. Moreover, in [9], the half-maximal activity concentration (AC50) was 2 µM (active).
For `Cc1cnc(NC(=O)C2=C(O)c3ccccc3S(=O)(=O)N2C)s1`, the call in test [1], in test [2], in test [3], in [4], in test [7] and in test [11] was inactive. Further, the compound was called inactive in [8], in test [6], in [13] and in test [10]. In [12], the AC50 was 40.4 µM (active).
On to `COC(=O)c1ccccc1OC`, for which the outcome in test [1], in [2], in [3], in [4], in test [7] and in test [9] was inactive.
For `CC1(C)[C@H]2CC[C@]1(C)C(=O)C2`, the call in test [1], in [2], in test [3], in test [4], in [5] and in test [8] was inactive. Also, the call in test [9] and in test [13] was inactive.
For `C1=Cc2ccccc2C1`, the outcome in [1], in test [2], in [4], in [7], in [11] and in [13] was inactive. Moreover, the compound was classed as inactive in [10]. For the same compound, the values for the AC50 in [3], in [12] and in test [9] were 19.8 µM (active), 67.4 µM (active) and 6.06 µM (active), respectively.
As to `COC=O`, the compound was called inactive in test [1], in test [2], in [3], in test [4], in [11] and in test [8]. The compound was classed as inactive in test [9] and in [13].
As for `O=C(O)Cc1c(Cl)ccc(Cl)c1Cl`, the outcome in test [1], in test [2], in test [3], in [4], in test [11] and in test [8] was inactive. The outcome in [9] and in [13] was inactive. In addition, the AC50 in test [12] is 52.1 µM (active).
